Laboratory results taken from ChEMBL document CHEMBL1961873, “Compounds: GSK PKIS; Assays: Nanosyn kinase panel” (2012).

Key:
[1] = target: Sphingosine kinase 1 (Homo sapiens) (UniProt Q9NYA1); conditions: at 1 µM;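 further: mean SPHK1 inhibition value reported from the GSK PKIS kinase panel screen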
[2] = target: T1, Sphingosine kinase 2 (Homo sapiens) (UniProt Q9NRA0); conditions: at 0.1 µM
T1 sequence (whole entry): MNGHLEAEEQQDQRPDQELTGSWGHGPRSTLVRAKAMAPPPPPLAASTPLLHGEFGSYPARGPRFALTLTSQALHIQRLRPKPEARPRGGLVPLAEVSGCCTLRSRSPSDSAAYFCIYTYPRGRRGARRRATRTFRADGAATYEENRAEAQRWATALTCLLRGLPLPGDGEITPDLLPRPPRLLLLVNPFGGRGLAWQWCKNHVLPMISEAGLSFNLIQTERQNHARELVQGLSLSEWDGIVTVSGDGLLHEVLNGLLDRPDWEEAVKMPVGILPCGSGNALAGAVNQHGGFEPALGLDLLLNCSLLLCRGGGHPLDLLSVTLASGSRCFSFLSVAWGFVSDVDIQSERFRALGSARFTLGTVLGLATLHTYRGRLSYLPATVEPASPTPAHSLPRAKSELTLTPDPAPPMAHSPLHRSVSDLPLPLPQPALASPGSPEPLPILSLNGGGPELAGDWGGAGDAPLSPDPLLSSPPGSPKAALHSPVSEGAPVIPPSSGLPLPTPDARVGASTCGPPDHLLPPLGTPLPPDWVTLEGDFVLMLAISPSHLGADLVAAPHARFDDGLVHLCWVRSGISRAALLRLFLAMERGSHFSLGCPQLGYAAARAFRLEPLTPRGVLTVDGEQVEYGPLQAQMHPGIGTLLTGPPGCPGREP

[3] = target: T1, Sphingosine kinase 2 (Homo sapiens); conditions: at 1 µM
[4] = target: Casein kinase II subunit alpha (Homo sapiens) (UniProt P68400); conditions: at 0.1 µM
Sequence of Casein kinase II subunit alpha (Homo sapiens) (P68400 whole entry, looked up): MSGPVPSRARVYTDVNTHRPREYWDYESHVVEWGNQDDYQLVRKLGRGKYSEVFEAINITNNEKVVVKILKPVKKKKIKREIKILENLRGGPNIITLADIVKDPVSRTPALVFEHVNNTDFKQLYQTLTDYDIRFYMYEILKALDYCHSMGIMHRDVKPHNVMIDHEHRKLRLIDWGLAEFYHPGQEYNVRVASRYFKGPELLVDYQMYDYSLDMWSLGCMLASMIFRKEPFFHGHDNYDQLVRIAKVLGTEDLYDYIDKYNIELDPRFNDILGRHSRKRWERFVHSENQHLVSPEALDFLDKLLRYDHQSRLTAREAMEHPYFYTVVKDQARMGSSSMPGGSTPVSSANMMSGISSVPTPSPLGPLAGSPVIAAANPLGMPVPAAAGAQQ

[5] = target: Casein kinase II subunit alpha (Homo sapiens) (UniProt P68400); conditions: at 1 µM
[6] = target: T2, Inhibitor of nuclear factor kappa-B kinase subunit alpha (Homo sapiens) (UniProt O15111); conditions: at 0.1 µM
T2 sequence (whole entry): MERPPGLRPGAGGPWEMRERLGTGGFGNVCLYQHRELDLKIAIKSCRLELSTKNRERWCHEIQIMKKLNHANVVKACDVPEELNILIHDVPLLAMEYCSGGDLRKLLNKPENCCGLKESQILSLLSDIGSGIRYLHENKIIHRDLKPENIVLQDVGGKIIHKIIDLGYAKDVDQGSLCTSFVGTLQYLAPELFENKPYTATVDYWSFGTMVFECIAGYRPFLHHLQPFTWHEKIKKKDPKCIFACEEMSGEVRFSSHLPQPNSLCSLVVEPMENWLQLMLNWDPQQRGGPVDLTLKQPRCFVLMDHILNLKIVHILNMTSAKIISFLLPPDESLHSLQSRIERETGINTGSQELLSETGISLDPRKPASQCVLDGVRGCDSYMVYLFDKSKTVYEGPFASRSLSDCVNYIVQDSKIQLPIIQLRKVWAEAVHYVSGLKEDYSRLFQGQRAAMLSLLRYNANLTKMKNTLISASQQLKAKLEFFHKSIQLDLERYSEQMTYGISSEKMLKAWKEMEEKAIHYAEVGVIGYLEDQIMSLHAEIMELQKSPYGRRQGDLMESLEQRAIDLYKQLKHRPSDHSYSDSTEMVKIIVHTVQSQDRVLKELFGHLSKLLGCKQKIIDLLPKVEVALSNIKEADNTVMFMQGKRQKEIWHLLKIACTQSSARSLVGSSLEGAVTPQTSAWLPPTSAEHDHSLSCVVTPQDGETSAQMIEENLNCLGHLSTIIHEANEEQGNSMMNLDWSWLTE

[7] = target: T2, Inhibitor of nuclear factor kappa-B kinase subunit alpha (Homo sapiens); conditions: at 1 µM
[8] = target: T3, Inhibitor of nuclear factor kappa-B kinase subunit beta (Homo sapiens) (UniProt O14920); conditions: at 0.1 µM
T3 sequence (whole entry): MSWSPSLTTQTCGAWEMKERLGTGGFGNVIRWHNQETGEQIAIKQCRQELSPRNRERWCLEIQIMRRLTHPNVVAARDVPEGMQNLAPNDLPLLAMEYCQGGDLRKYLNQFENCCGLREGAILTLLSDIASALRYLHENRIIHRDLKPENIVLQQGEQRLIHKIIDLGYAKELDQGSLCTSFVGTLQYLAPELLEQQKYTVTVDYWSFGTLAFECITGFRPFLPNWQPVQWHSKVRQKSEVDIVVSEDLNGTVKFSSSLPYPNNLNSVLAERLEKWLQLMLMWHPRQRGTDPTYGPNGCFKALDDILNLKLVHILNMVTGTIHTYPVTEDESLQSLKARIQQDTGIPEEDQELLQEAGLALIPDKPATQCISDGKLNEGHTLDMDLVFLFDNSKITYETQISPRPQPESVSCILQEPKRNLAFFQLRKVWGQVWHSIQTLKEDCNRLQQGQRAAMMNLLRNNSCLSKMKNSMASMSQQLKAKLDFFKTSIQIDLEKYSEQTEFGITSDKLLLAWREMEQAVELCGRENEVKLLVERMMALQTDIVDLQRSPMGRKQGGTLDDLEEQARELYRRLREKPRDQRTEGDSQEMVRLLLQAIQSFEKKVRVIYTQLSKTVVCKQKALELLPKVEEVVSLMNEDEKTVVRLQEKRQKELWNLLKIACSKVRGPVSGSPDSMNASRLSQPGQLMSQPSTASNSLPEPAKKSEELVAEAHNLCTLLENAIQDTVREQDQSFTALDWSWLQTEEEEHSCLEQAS

[9] = target: T3, Inhibitor of nuclear factor kappa-B kinase subunit beta (Homo sapiens); conditions: at 1 µM
[10] = target: T4, Inhibitor of nuclear factor kappa-B kinase subunit epsilon (Homo sapiens) (UniProt Q14164); conditions: at 0.1 µM
T4 sequence (whole entry): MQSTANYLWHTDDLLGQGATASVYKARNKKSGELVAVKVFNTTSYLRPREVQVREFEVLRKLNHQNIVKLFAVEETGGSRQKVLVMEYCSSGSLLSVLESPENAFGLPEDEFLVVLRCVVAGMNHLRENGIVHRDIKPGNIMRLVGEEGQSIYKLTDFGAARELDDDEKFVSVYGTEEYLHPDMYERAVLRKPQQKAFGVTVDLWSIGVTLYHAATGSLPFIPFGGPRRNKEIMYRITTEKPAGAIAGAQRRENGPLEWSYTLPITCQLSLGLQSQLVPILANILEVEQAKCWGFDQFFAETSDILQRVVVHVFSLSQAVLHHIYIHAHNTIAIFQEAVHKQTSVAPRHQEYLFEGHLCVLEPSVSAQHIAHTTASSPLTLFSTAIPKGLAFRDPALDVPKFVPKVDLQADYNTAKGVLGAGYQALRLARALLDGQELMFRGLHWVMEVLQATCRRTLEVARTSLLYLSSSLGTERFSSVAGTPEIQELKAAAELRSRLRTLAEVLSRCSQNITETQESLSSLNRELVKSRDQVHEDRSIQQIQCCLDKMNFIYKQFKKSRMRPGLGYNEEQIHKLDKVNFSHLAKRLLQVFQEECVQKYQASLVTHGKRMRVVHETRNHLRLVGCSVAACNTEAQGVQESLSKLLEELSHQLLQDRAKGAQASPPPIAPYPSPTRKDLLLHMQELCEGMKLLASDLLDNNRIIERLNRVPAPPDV

[11] = target: T4, Inhibitor of nuclear factor kappa-B kinase subunit epsilon (Homo sapiens); conditions: at 1 µM
[12] = target: T5, Serine/threonine-protein kinase Nek1 (Homo sapiens) (UniProt Q96PY6); conditions: at 0.1 µM
T5 sequence (whole entry): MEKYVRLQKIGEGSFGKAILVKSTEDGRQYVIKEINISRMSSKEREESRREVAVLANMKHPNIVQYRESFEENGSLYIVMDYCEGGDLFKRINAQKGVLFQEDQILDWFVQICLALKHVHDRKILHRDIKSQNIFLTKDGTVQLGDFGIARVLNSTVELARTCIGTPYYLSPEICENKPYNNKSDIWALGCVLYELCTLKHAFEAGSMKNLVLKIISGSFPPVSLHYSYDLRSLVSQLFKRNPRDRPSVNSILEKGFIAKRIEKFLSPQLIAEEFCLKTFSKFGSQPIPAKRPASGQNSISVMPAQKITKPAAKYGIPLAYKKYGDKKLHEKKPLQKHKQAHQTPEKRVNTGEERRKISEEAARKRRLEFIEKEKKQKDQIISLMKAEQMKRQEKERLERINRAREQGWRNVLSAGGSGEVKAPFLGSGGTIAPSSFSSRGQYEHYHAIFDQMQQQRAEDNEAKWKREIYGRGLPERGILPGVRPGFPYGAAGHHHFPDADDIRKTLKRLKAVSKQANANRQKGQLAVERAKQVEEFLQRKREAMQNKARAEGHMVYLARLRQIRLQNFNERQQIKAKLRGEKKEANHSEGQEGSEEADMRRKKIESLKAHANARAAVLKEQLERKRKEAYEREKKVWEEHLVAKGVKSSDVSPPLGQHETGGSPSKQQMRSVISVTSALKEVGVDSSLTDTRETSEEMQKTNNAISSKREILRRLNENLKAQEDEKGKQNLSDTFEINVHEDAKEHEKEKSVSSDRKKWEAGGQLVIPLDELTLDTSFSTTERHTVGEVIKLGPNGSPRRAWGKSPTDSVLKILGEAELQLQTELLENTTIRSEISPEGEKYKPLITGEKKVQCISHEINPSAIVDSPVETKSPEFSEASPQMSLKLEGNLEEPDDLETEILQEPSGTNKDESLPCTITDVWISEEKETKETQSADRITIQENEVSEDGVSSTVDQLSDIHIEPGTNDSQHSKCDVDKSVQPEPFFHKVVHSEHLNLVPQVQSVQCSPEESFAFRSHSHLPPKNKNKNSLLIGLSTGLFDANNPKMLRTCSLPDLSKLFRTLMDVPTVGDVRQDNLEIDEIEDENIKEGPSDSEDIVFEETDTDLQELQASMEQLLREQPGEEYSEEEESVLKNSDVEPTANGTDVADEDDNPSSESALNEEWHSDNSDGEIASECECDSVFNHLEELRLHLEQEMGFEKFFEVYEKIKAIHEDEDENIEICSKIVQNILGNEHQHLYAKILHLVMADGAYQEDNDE

[13] = target: T5, Serine/threonine-protein kinase Nek1 (Homo sapiens); conditions: at 1 µM
[14] = target: T6, Serine/threonine-protein kinase Nek2 (Homo sapiens) (UniProt P51955); conditions: at 0.1 µM
T6 sequence (whole entry): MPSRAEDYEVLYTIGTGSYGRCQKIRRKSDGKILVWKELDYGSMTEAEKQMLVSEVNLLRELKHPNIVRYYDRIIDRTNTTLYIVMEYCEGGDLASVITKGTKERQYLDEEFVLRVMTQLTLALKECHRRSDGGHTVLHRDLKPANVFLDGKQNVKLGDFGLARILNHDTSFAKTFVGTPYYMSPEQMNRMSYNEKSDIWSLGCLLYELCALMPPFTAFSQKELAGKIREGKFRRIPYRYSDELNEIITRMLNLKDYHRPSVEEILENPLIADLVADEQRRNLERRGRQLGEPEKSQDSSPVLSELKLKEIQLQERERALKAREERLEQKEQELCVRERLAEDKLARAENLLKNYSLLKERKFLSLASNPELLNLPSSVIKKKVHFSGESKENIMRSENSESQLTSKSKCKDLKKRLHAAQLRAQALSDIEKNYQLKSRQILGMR

[15] = target: T6, Serine/threonine-protein kinase Nek2 (Homo sapiens); conditions: at 1 µM
[16] = target: Serine/threonine-protein kinase Nek6 (Homo sapiens) (UniProt Q9HC98); conditions: at 0.1 µM
Sequence of Serine/threonine-protein kinase Nek6 (Homo sapiens) (Q9HC98 whole entry): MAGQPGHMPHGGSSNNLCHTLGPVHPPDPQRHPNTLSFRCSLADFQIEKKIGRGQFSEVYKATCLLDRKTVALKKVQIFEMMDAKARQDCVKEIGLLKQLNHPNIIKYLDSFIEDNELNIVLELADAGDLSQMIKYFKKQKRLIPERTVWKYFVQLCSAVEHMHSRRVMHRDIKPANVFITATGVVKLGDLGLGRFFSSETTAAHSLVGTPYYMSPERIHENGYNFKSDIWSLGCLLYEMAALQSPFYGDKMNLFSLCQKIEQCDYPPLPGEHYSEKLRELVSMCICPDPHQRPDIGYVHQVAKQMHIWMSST

[17] = target: Serine/threonine-protein kinase Nek6 (Homo sapiens) (UniProt Q9HC98); conditions: at 1 µM
[18] = target: Serine/threonine-protein kinase Nek7 (Homo sapiens) (UniProt Q8TDX7); conditions: at 0.1 µM
Sequence of Serine/threonine-protein kinase Nek7 (Homo sapiens) (Q8TDX7 whole entry, looked up): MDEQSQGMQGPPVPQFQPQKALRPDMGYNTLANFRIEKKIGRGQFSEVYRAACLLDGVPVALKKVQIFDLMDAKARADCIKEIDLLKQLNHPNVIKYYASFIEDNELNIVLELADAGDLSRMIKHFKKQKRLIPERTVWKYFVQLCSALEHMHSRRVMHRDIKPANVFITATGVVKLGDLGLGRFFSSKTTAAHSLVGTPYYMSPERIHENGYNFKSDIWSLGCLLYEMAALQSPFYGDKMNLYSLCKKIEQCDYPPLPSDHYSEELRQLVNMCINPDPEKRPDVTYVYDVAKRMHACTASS

[19] = target: Serine/threonine-protein kinase Nek7 (Homo sapiens) (UniProt Q8TDX7); conditions: at 1 µM
[20] = target: T7, Serine/threonine-protein kinase Nek9 (Homo sapiens) (UniProt Q8TD19); conditions: at 0.1 µM;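 further: reported value is the mean percent inhibition of NEK9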
T7 sequence (whole entry): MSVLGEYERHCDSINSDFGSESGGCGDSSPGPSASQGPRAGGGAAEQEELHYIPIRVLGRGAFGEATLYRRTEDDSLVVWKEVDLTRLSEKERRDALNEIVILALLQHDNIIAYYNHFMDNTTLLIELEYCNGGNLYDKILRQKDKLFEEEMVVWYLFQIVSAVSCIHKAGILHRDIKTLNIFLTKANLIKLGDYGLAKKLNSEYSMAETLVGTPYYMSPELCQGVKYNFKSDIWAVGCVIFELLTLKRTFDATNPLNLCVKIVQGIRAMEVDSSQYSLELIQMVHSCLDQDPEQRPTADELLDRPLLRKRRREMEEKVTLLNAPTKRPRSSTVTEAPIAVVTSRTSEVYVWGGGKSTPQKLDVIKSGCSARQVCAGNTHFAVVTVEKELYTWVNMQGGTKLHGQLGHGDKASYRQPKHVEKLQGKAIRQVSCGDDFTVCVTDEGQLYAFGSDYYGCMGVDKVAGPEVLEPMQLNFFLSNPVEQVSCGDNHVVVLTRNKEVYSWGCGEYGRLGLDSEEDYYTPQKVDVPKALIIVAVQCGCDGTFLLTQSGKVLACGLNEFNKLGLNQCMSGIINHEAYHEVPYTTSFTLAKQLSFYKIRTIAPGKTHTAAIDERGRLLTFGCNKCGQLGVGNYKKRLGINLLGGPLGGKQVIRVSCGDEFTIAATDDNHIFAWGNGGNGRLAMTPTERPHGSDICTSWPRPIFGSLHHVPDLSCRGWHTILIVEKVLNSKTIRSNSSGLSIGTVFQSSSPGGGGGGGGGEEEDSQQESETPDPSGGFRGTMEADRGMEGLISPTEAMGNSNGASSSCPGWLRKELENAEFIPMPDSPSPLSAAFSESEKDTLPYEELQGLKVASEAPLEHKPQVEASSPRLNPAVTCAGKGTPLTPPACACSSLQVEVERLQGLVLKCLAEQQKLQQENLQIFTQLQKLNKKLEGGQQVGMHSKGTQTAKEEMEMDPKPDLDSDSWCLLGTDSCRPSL

Sequence of Sphingosine kinase 1 (Homo sapiens) (Q9NYA1 whole entry): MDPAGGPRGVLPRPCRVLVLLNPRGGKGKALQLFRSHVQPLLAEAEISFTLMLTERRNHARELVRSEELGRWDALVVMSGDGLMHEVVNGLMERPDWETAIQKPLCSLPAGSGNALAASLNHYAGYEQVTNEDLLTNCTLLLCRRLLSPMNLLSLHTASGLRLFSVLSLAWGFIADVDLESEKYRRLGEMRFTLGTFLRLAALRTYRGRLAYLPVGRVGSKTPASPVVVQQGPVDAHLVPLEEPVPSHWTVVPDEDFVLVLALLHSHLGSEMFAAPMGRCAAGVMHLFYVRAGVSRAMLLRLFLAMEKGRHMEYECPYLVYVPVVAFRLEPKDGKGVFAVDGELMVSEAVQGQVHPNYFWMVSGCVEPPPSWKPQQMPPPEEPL

In the case of CC1=C(C(=O)Nc2ccc3[nH]nc(C)c3c2)C(c2ccc(C(F)(F)F)cc2)CC(=O)N1 (stereo not given), the inhibition [1] is reported as -1.2%, the inhibition [2] is reported as -0.06% and the inhibition [3] is reported as -2.04%. The inhibition [4] was 1.79%, the inhibition [5] was 2.97% and the inhibition [6] was 3.27%. It also gave an inhibition [7] of -5.37%, an inhibition [8] of 2.18% and an inhibition [9] of 0.69%. For the same compound, the inhibition [10] was 0.85%, the inhibition [11] was 2.46% and the inhibition [12] was 1.56%. The inhibition [13] was 2.57%, the inhibition [14] was 3.16% and the inhibition [15] was 3.29%. For the same compound, the inhibition [16] was 1.24%, the inhibition [17] was -1.35% and the inhibition [18] was 3.34%. The inhibition [19] was 2.74% and the inhibition [20] was 1.92%.
